Out of some 65,000 compounds screened, about 2,100 (3.2%) showed an effect of 50% or more. The median lay at about -52%. The sample holds strong results, similar compounds and a random draw of the others, so the mix is not that of the screen.

This assay has as its system Plasmodium falciparum. Briefly: Screen against P. falciparum Asexual Blood Stage (ABS), at 5uM. Type of assay: functional, Dd2. The following applies: tested at 5 uM.
Regarding `Cc1ncoc1C(=O)N1CCOC(Cc2ccccc2)C1` (stereo not drawn), the INHIBITION is listed as -121%. With `CC(C)(C)C(=O)N1C[C@H](c2ccsc2)[C@H]2CN(Cc3cccs3)CC[C@H]21` the figure was 29.8%.

For `CN1CCO[C@@H]2CN(S(=O)(=O)c3ccccc3)C[C@@H]2C1`, the INHIBITION is -17.9%. With `COc1ccccc1C1(CNCc2ccc([S+](C)[O-])cc2)CC1` (stereo not drawn) the figure was 69.5%; with `c1ccc2c(c1)CN(c1ncnc3sc4c(c13)CCNC4)CCO2`, -26.7%. Turning to `CC(C)c1cccc(S(=O)(=O)NCCCN2CCC(O)CC2)c1`, the INHIBITION is given as 34.2%. The result for `CC(O)(CNC(=O)c1c(F)cccc1Cl)c1ccco1` (stereo not drawn) reads -45.8%.

On to `COCCCNS(=O)(=O)c1ccc(N2CCCCS2(=O)=O)cc1`, for which the INHIBITION was -76.7%. Take `COc1cc(OC)cc(C(=O)Nc2ncnc3c2CCC3)c1`: the INHIBITION is listed as -80.8%. In the case of `CC(C)c1cc(C(=O)NCCc2nc(-c3cccnc3)n[nH]2)[nH]n1`, the INHIBITION is recorded as 14.9%.

On to `Cn1cnc2c(N3CCCC3)nc(C3CCNCC3)cc21`, for which the INHIBITION was -31.4%.

In the case of `CO[C@H]1C[C@@H](O)C12CCN(C(=O)CCCOc1ccccc1)CC2`, the INHIBITION is recorded as -224%.

Regarding `NC(=O)c1ccc(C(=O)N2CCCCC2Cn2cccn2)s1` (stereo not drawn), the INHIBITION was -33.2%.

Regarding `O=C(NCCCn1ccnc1)NCC(c1ccco1)N1CCCC1` (stereo not drawn), the INHIBITION was -96.3%. The result for `CCc1nnc2n1CCN(CC(O)c1ccc3c(c1)OCCO3)C2` (stereo not drawn) reads 66.3%; that for `COc1ccc(N2CCN(CC(O)c3cc(C)ccc3C)CC2)cc1` (stereo not drawn), 31.4%. The result for `c1cc(-c2cn3nccc3nc2C2CCCCC2)nc(N2CCCC2)n1` reads 3.54%; that for `CN(CC1(O)CCCN(Cc2cccc(F)c2F)C1=O)C1CCCCC1` (stereo not drawn), 65%; that for `O=C(CCN1CCOCC1)NC1CCCN(CC2CCCCC2)C1` (stereo not drawn), -80.2%.

For `CN(C(=O)Nc1ccncc1)C1CCN(c2ccccc2)C1=O` (stereo not drawn), the INHIBITION amounted to 51%.

Turning to `Cn1ccnc1-c1nc2cc(S(=O)(=O)N3CCCC3)ccc2n1C`, the INHIBITION is reported as -13.2%. Turning to `COCCN(C/C=C/c1ccccc1)Cc1ccccn1`, the INHIBITION was 23.1%. The result for `COCCN(CC1CCCN(C2Cc3ccccc3C2)C1)C(=O)CSC` (stereo not drawn) reads 1.3%; that for `COc1ccc(C(C)N(C)Cc2nc3c(cnn3C)c(=O)[nH]2)cc1` (stereo not drawn), 57.6%.

`Cc1cc(=O)n2nc(Oc3ccc(F)c(F)c3)sc2n1`: the INHIBITION was -13.2%. As for `Cc1ccccc1C1(C(=O)NCCN2CCCC2)CCOCC1`, the INHIBITION was -5.04%. With `Cc1ccc(CN(CCCn2ccnc2)Cc2c[nH]nc2C(C)(C)C)s1` the figure was 33.5%.

For `CC(C)(C)c1csc(CCNC(=O)[C@H](c2ccccc2)n2cnnn2)n1`, the INHIBITION amounted to -92.7%. With `CC(C)(C)n1ncc(NCC(O)c2ccccc2)c(Cl)c1=O` (stereo not drawn) the figure was -162%. With `COc1ccc(CN2CCc3ncnc(C4CC4)c3CC2)cc1` the figure was -30.4%. With `COCCN(Cc1cnn(C)c1)c1nc2c(s1)c(C)nn2C` the figure was -50.7%; with `O=C(CCN1CCCC1)N1CC[C@@H](c2ccc3ccccc3c2)[C@H](O)C1`, 65.1%; with `O=C(NCCNc1cncc(Br)c1)c1ccc(O)cc1`, 52.2%.

As to `Cc1ccc(C(=O)N2Cc3ccccc3OC3(CCOCC3)C2)cn1`, the INHIBITION is recorded as -43.5%. `CCNC(=O)[C@@H]1C[C@H](N)CN1c1cc(C(F)(F)F)nc(N2CCCC2)n1`: the INHIBITION was 54.7%. For the molecule `CNC(=O)[C@H]1CO[C@H]2CCN(Cc3ccc4ccccc4n3)C[C@H]2C1`, the INHIBITION is listed as -51.5%. The result for `N#Cc1cccnc1NCCc1cc(F)cc2c1OCOC2` reads -127%; that for `CCC1c2ccsc2CCN1Cc1cc2c(cc1OC)OCCO2` (stereo not drawn), 67.3%; that for `Cc1nc(N2CCCC2)ncc1-c1cc(O)nc(N2CCOCC2)n1`, -32.6%. With `COc1ccc(C)cc1CN(Cc1nc(C)c(C)o1)C1CCN(C)C1` (stereo not drawn) the figure was 56.2%; with `CCC(NC(=O)c1ccco1)c1ccccc1OCC(=O)N1CCCC1` (stereo not drawn), -51.4%; with `COCCN1CCOCC12CCN(C(=O)c1c[nH]c3ccccc13)CC2`, -122%.

`CCC(CN1CCCCC1)NC(=O)C1(c2ccc(F)cc2)CC1` (stereo not drawn): the INHIBITION is given as 70%. The result for `CCN(C)S(=O)(=O)NCC1CCN(Cc2ccccc2C)CC1` reads 11.6%.

For `Cc1cc(O)ncc1NS(=O)(=O)c1cccc(F)c1F`, the INHIBITION is reported as -123%.

In the case of `CC(C)[C@H](NS(C)(=O)=O)C(=O)NCc1cc(-c2ccco2)nn1C`, the INHIBITION is given as -141%. The result for `Cc1ccc(N2CCC3(CCCN(C(=O)c4cccnc4)C3)C2)nn1` (stereo not drawn) reads -0.21%; that for `CN(C)CC(=O)N1CC2(CCN(S(=O)(=O)c3ccccc3)C2)C1`, -21%.

With `COCC(=O)N1CCc2ccccc2C12CCNCC2`, the INHIBITION is -52%. As to `N#Cc1cccc(CN2C(=O)c3ccccc3CS2(=O)=O)c1`, the INHIBITION is listed as -37.5%.

For `Cn1ccnc1CN1CCCN(C(=O)CC(C2CC2)C2CC2)CC1`, the INHIBITION is -16.7%.

Turning to `CCC[C@@H]1CN(C(=O)c2cc3ccccc3cc2O)C[C@H]1N(C)C`, the INHIBITION was 52.8%.

Turning to `Cc1noc(C)c1CNC1CCN(c2ccccc2OC(F)F)C1` (stereo not drawn), the INHIBITION is given as 63.7%.

Source of the values: ChEMBL document CHEMBL4513216, “Probing the Open Global Health Chemical Diversity Library for Multistage-Active Starting Points for Next-Generation Antimalarials” (ACS Infect Dis, 2020).
